Source: PubChem BioAssay (NCATS)
Inconclusive results are not listed. Calls of active or inactive are those of the source. The call rests on the fitted dose curve; in most records, active means well fitted cell-killing curve with a large enough effect; inconclusive means small, poorly fitted or top-dose-only effect, or effect the other way; inactive means no such curve, though single readings can be large or run the other way.

Test: Viability qHTS for spleen associated tyrosine kinase inhibitor (SYKi) drug resistant MV4-11 cells (AID 1963824); further: nearly all actives have a fitted effect of over 35% in size
Settings: SYKi-resistant MV4-11 viability, CellTiter-Glo, 72 h; series mostly up to 45 µM
In short: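 SYK-inhibitor-resistant MV4-11 AML cells were seeded at 500 per well onto compound and cultured 72 hours (37 °C, 5% CO2). CellTiter-Glo was then added, and after 10 min at room temperature, luminescence gave viability.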
Potency means the concentration at half of the fitted maximal effect.

Compound | Potency
COc1cccc(N2CCN(C3=Nc4c(F)cccc4[C@H](CC(=O)O)N3c3cc(C(F)(F)F)ccc3OC)CC2)c1 | 18.4 µM (active)
O=c1[nH]ccc2nc(-c3ccc(CN4CCC(c5nc(-c6ccccn6)n[nH]5)CC4)cc3)c(-c3ccccc3)cc12 | 9.2 µM (active)
CC(=O)OC1CC(C)C2(CCC3(CC(=O)OC3O)O2)C2(C)CCCC(C)(C)C12 (stereo not drawn) | 10 µM (active)
CC1=CC2/C=C(\C)CCC3OC(C)(C)OC3CCC(=O)C23C(=O)NC(CC(C)C)C3C1C (stereo not drawn) | 7.96 µM (active)
O=C1NC(Cc2ccccc2)C(=O)N2CCCC12 (stereo not drawn) | inactive
Cc1cccc(-c2[nH]ncc2-c2ccnc3ccccc23)n1 | 16.4 µM (active)
CC1CC2OCC3(O)CCC(O)C(C14CC(c1ccoc1)OC4=O)C23CO (stereo not drawn) | inactive
CC1(C)[C@@H](O[C@H]2O[C@H](C(=O)O)[C@@H](O)[C@H](O)[C@H]2O[C@@H]2O[C@H](C(=O)O)[C@@H](O)[C@H](O)[C@H]2O)CC[C@]2(C)[C@H]3C(=O)C=C4[C@@H]5C[C@@](C)(C(=O)O)CC[C@]5(C)CC[C@@]4(C)[C@]3(C)CC[C@@H]12 | inactive
